{"source": "PubChem BioAssay (NCATS)", "key": {"[1]": {"target": "Glutathione peroxidase 1 (Homo sapiens) (UniProt P07203)", "sequence (P07203 whole entry, looked up)": "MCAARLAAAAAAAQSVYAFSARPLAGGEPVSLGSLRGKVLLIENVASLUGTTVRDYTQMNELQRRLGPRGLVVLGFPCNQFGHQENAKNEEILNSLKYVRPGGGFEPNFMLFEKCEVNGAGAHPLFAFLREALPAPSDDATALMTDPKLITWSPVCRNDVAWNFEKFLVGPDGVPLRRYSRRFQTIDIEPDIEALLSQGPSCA", "assay": "Primary qHTS Assay for Inhibitors of Recombinant Selenoprotein Glutathione Peroxidase 1 (GPX1) (AID 1845191)", "outline": "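NADPH consumption tracked by fluorescence at 340/450 nm between t=0 and t=15 min, room temperature. Final mix: 10 nM GPX1, 100 nM glutathione reductase, 1 mM GSH, 0.5 mM NADPH, 0.5 mM cumene hydroperoxide, 0.01% BSA; 30 min compound–enzyme preincubation.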"}, "[2]": {"target": "Phospholipid hydroperoxide glutathione peroxidase GPX4 (Homo sapiens) (UniProt P36969)", "sequence (P36969 whole entry, looked up)": "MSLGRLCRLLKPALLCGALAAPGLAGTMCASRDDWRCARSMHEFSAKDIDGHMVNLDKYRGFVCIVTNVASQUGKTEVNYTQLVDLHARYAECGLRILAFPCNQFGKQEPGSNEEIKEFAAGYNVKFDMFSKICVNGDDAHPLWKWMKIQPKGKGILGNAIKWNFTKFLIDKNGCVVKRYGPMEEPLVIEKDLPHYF", "assay": "Primary qHTS Assay for Inhibitors of Recombinant Selenoprotein Glutathione Peroxidase 4 (GPX4) (AID 1845192); for activity change, negative = inhibition: series mostly up to about 50 µM", "outline": "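NADPH consumption followed by fluorescence at 340/450 nm, t=0 and after 15 min at room temperature. Reaction started with cumene hydroperoxide (0.5 mM final) after 30 min compound–GPX4 preincubation; final 200 nM GPX4, 100 nM GR, 1 mM GSH, 0.5 mM NADPH.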"}}, "note": "Inconclusive results are not listed. Entries that show only a call come without a potency. A number with no mark means an inactive call. Calls of active or inactive are those of the source. Calls come from the whole dose curve; as a rule, active = well fitted inhibition curve with a large enough effect; inconclusive = small, poorly fitted or top-dose-only effect; inactive = flat fitted curve, though single readings scatter. Note: nearly all actives have a fitted effect of over 65% in size."}
{"smiles": "c1ccc2c(CC3=NCCN3)cccc2c1", "values": [{"measurement": "Potency", "setting": "[1]", "value": "inactive"}, {"measurement": "Potency", "setting": "[2]", "value": "inactive"}]}
{"smiles": "Cc1ncc(COP(=O)(O)O)c(C=O)c1O", "values": [{"measurement": "Potency", "setting": "[1]", "value": "inactive"}, {"measurement": "Potency", "setting": "[2]", "value": "inactive"}]}
{"smiles": "O=c1cc[nH]c(=O)[nH]1", "values": [{"measurement": "Potency", "setting": "[1]", "value": "inactive"}, {"measurement": "Potency", "setting": "[2]", "value": "inactive"}]}
{"smiles": "O=C(O)c1ccccn1", "values": [{"measurement": "Potency", "setting": "[1]", "value": "inactive"}, {"measurement": "Potency", "setting": "[2]", "value": "inactive"}]}
{"smiles": "NC(=O)NC(=O)Cc1ccccc1", "values": [{"measurement": "Potency", "setting": "[1]", "value": "inactive"}, {"measurement": "Potency", "setting": "[2]", "value": "inactive"}]}
{"smiles": "Cc1cc(C(C#N)c2ccc(Cl)cc2)c(Cl)cc1NC(=O)c1cc(I)cc(I)c1O", "note": "(configuration not stated)", "values": [{"measurement": "Potency", "setting": "[1]", "value": "inactive"}, {"measurement": "Potency", "setting": "[2]", "value": "inactive"}]}
{"smiles": "Nc1ccc(S(=O)(=O)NC(=O)c2ccccc2)cc1", "values": [{"measurement": "Potency", "setting": "[1]", "value": "inactive"}, {"measurement": "Potency", "setting": "[2]", "value": "inactive"}]}
{"smiles": "NCC(=O)CCC(=O)O", "values": [{"measurement": "Potency", "setting": "[1]", "value": "inactive"}, {"measurement": "Potency", "setting": "[2]", "value": "inactive"}]}
{"smiles": "O=Cc1ccccc1C=O", "values": [{"measurement": "Potency", "setting": "[1]", "value": "inactive"}, {"measurement": "Potency", "setting": "[2]", "value": "inactive"}]}
{"smiles": "O=C1O[C@H](CO)[C@@H](O)[C@H](O)[C@H]1O", "values": [{"measurement": "Potency", "setting": "[1]", "value": "inactive"}, {"measurement": "Potency", "setting": "[2]", "value": "inactive"}]}
{"smiles": "NC(CSCC(=O)O)C(=O)O", "note": "(configuration not stated)", "values": [{"measurement": "Potency", "setting": "[1]", "value": "inactive"}, {"measurement": "Potency", "setting": "[2]", "value": "inactive"}]}
{"smiles": "CN(C)CCCN1c2ccccc2CCc2ccccc21", "values": [{"measurement": "Potency", "setting": "[1]", "value": "inactive"}, {"measurement": "Potency", "setting": "[2]", "value": "inactive"}]}
{"smiles": "CC(O)COc1ccccc1", "note": "(configuration not stated)", "values": [{"measurement": "Potency", "setting": "[1]", "value": "inactive"}, {"measurement": "Potency", "setting": "[2]", "value": "inactive"}]}
{"smiles": "C/C(=C(\\CCOP(=O)(O)O)SC(=O)c1ccccc1)N(C=O)Cc1cnc(C)nc1N", "values": [{"measurement": "outcome", "setting": "[1]", "value": "inactive [at 4.49 µM]"}, {"measurement": "outcome", "setting": "[2]", "value": "inactive [at 4.52 µM]"}]}
{"smiles": "OCc1cc(C(O)CNCCCCCCOCCCCc2ccccc2)ccc1O", "note": "(configuration not stated)", "values": [{"measurement": "Potency", "setting": "[1]", "value": "inactive"}, {"measurement": "Potency", "setting": "[2]", "value": "inactive"}]}
{"smiles": "CN1CCCCC1CCN1c2ccccc2Sc2ccc(S(C)=O)cc21", "note": "(configuration not stated)", "values": [{"measurement": "Potency", "setting": "[1]", "value": "inactive"}, {"measurement": "Potency", "setting": "[2]", "value": "inactive"}]}
{"smiles": "CN1[C@@H]2CC(OC(=O)[C@H](CO)c3ccccc3)C[C@H]1[C@@H]1O[C@@H]12", "note": "(some centres not stated)", "values": [{"measurement": "Potency", "setting": "[1]", "value": "inactive"}, {"measurement": "Potency", "setting": "[2]", "value": "inactive"}]}
{"smiles": "OCC(CO)N[C@H]1C[C@](O)(CO)[C@@H](O)[C@H](O)[C@H]1O", "values": [{"measurement": "Potency", "setting": "[1]", "value": "inactive"}, {"measurement": "Potency", "setting": "[2]", "value": "inactive"}]}
{"smiles": "O=C(O)[C@H](O)c1ccccc1", "values": [{"measurement": "Potency", "setting": "[1]", "value": "inactive"}, {"measurement": "Potency", "setting": "[2]", "value": "inactive"}]}
{"smiles": "O=c1[nH]c(=O)c2[nH]c(=O)[nH]c2[nH]1", "values": [{"measurement": "activity, negative = inhibition", "setting": "[1]", "value": "-12.4% [at 9.52 µM]"}, {"measurement": "activity change, negative = inhibition", "setting": "[2]", "value": "-16.1% [at 9.73 µM]"}]}
{"smiles": "Oc1cn2c(n1)Nc1ccc(Cl)c(Cl)c1C2", "values": [{"measurement": "Potency", "setting": "[1]", "value": "inactive"}, {"measurement": "Potency", "setting": "[2]", "value": "inactive"}]}
{"smiles": "CCCCCCCCCCCCOS(=O)(=O)O", "values": [{"measurement": "Potency", "setting": "[1]", "value": "inactive"}, {"measurement": "Potency", "setting": "[2]", "value": "inactive"}]}
{"smiles": "O=c1cc(CO)occ1O", "values": [{"measurement": "Potency", "setting": "[1]", "value": "inactive"}, {"measurement": "Potency", "setting": "[2]", "value": "inactive"}]}
{"smiles": "NC(=O)N/N=C/c1ccc([N+](=O)[O-])o1", "values": [{"measurement": "Potency", "setting": "[1]", "value": "inactive"}, {"measurement": "Potency", "setting": "[2]", "value": "inactive"}]}
{"smiles": "CCOC(=O)c1ccc(O)cc1", "values": [{"measurement": "Potency", "setting": "[1]", "value": "inactive"}, {"measurement": "Potency", "setting": "[2]", "value": "inactive"}]}
{"smiles": "O=C1NS(=O)(=O)c2ccccc21", "values": [{"measurement": "Potency", "setting": "[1]", "value": "inactive"}, {"measurement": "Potency", "setting": "[2]", "value": "inactive"}]}
{"smiles": "CCCCN(CCCC)CCCOC(=O)c1ccc(N)cc1", "values": [{"measurement": "Potency", "setting": "[1]", "value": "inactive"}, {"measurement": "Potency", "setting": "[2]", "value": "inactive"}]}
{"smiles": "N[C@@H](CSCCCO)C(=O)O", "values": [{"measurement": "Potency", "setting": "[1]", "value": "inactive"}, {"measurement": "Potency", "setting": "[2]", "value": "inactive"}]}
{"smiles": "Cc1cc2c(cc1S(N)(=O)=O)S(=O)(=O)CCC2", "values": [{"measurement": "Potency", "setting": "[1]", "value": "inactive"}, {"measurement": "Potency", "setting": "[2]", "value": "inactive"}]}
{"smiles": "NCCNCCNCCNCCN", "values": [{"measurement": "outcome", "setting": "[1]", "value": "inactive [at 9.52 µM]"}, {"measurement": "outcome", "setting": "[2]", "value": "inactive [at 9.73 µM]"}]}
{"smiles": "CCCCOC(=O)c1ccc(O)cc1", "values": [{"measurement": "Potency", "setting": "[1]", "value": "inactive"}, {"measurement": "Potency", "setting": "[2]", "value": "inactive"}]}
{"smiles": "CCCOC(=O)c1ccccc1", "values": [{"measurement": "Potency", "setting": "[1]", "value": "inactive"}, {"measurement": "Potency", "setting": "[2]", "value": "inactive"}]}
{"smiles": "Nc1ccc(S(=O)(=O)Nc2ccc(Cl)nn2)cc1", "values": [{"measurement": "Potency", "setting": "[1]", "value": "inactive"}, {"measurement": "Potency", "setting": "[2]", "value": "inactive"}]}
{"smiles": "Oc1cccc(O)c1", "values": [{"measurement": "Potency", "setting": "[1]", "value": "inactive"}, {"measurement": "Potency", "setting": "[2]", "value": "inactive"}]}
{"smiles": "CCCCCCCCCCCCCCCCCCOCC(O)CO", "note": "(configuration not stated)", "values": [{"measurement": "Potency", "setting": "[1]", "value": "inactive"}, {"measurement": "Potency", "setting": "[2]", "value": "inactive"}]}
{"smiles": "N[C@@H](CSSC[C@H](N)C(=O)O)C(=O)O", "values": [{"measurement": "activity, negative = inhibition", "setting": "[1]", "value": "-7.33% [at 0.4 µM]"}, {"measurement": "activity change, negative = inhibition", "setting": "[2]", "value": "-7.83% [at 0.409 µM]"}]}
{"smiles": "O=C(Oc1ccccc1C(=O)O)c1ccccc1O", "values": [{"measurement": "Potency", "setting": "[1]", "value": "inactive"}, {"measurement": "Potency", "setting": "[2]", "value": "inactive"}]}
{"smiles": "OC[C@H]1O[C@@H](O[C@@H]2[C@@H](CO)O[C@](O)(CO)[C@H]2O)[C@H](O)[C@@H](O)[C@H]1O", "values": [{"measurement": "Potency", "setting": "[1]", "value": "inactive"}, {"measurement": "Potency", "setting": "[2]", "value": "inactive"}]}
{"smiles": "Oc1ccc(C(O)CNCCCCCCNCC(O)c2ccc(O)c(O)c2)cc1O", "note": "(configuration not stated)", "values": [{"measurement": "Potency", "setting": "[1]", "value": "inactive"}, {"measurement": "Potency", "setting": "[2]", "value": "inactive"}]}
{"smiles": "NC(=O)c1ncn([C@@H]2O[C@H](CO)[C@@H](O)[C@H]2O)c1N", "values": [{"measurement": "Potency", "setting": "[1]", "value": "inactive"}, {"measurement": "Potency", "setting": "[2]", "value": "inactive"}]}
{"smiles": "CC1(C)[C@@H]2CC[C@@]1(C)C(=O)C2", "values": [{"measurement": "Potency", "setting": "[1]", "value": "inactive"}, {"measurement": "Potency", "setting": "[2]", "value": "inactive"}]}
